# What was measured:
# Assay in all cases: pooled miR-30 sensor sort-seq; sequence = guide strand
# Settings in all cases: shRNA
# ANGPTL3 = target: ANGPTL3
# ANG = target: ANG
# ANGPTL1 = target: ANGPTL1
# ANAPC5 = target: ANAPC5
# ANK1 = target: ANK1
# ANKRD22 = target: ANKRD22
# Further: reference of the scale not given here.
sequence,measurement,setting,value
TTGAATACTAGTCCTTCTGAGC,sensor-assay potency score (higher = more potent),ANGPTL3,-0.706
TGCTTTCACAGTATCTGTCATC,sensor-assay potency score (higher = more potent),ANG,-1.22
TTCACAAGCAACAACAACGTTT,sensor-assay potency score (higher = more potent),ANG,-0.418
TTATAGAGTATAACCTTCCATT,sensor-assay potency score (higher = more potent),ANGPTL3,-0.924
TAGACTTTTTTATCACTCCAGT,sensor-assay potency score (higher = more potent),ANGPTL1,-0.73
TGGTTTGGCATCATAGTGCTGG,sensor-assay potency score (higher = more potent),ANG,-0.375
TAATTTTGAATTGTCCACCTCT,sensor-assay potency score (higher = more potent),ANGPTL1,0.889
TGTAATACAACCGCTTTCCTAT,sensor-assay potency score (higher = more potent),ANAPC5,-0.539
TAGCTTGCAAGTGGTGACCTGG,sensor-assay potency score (higher = more potent),ANG,-0.539
TCTATCTGTCGAACCACCTTGC,sensor-assay potency score (higher = more potent),ANK1,0.271
TCATCTGTCATGCAGTAGCAGC,sensor-assay potency score (higher = more potent),ANK1,-1.12
TTGCAGGTATGAGACAATCGAG,sensor-assay potency score (higher = more potent),ANK1,-1
TTATCCTGAGCCAGGGTCGGTG,sensor-assay potency score (higher = more potent),ANG,-1.46
TTGTTGCCATGAATAAATGTGT,sensor-assay potency score (higher = more potent),ANG,-0.656
TTGATGCTGCGCTTGTTGCCAT,sensor-assay potency score (higher = more potent),ANG,-0.23
TTCTAGAATGATTTCTTTGTGC,sensor-assay potency score (higher = more potent),ANK1,0.132
TCTCTTCTGACCTCTGACCTTC,sensor-assay potency score (higher = more potent),ANK1,-0.43
TTAGGTTTTCTCTGTGAGGGTT,sensor-assay potency score (higher = more potent),ANG,0.674
TTTCACAGTATCTGTCATCCCG,sensor-assay potency score (higher = more potent),ANG,0.634
TTGATGTTTCCATAGTGACTGG,sensor-assay potency score (higher = more potent),ANK1,-0.739
TTGTGCAGCATCTTGCAGGTAT,sensor-assay potency score (higher = more potent),ANK1,0.193
TTGACATTAGCATTTCTTCTTA,sensor-assay potency score (higher = more potent),ANKRD22,-0.439
TTGCGAATGATCTTCTTGGTGA,sensor-assay potency score (higher = more potent),ANK1,0.462
TAGCTTCGGCACAAAATCCAGC,sensor-assay potency score (higher = more potent),ANK1,-0.878
TTGTTTTCACAGATGGCCTTGA,sensor-assay potency score (higher = more potent),ANG,0.228
TGTGGTGTGAAATTGACGCTGG,sensor-assay potency score (higher = more potent),ANK1,0.797
TGCACCTGTCGCGTCATCCTGC,sensor-assay potency score (higher = more potent),ANK1,-1.06
TATTCTGAAACTCATTCCCCTG,sensor-assay potency score (higher = more potent),ANK1,-1.12
TAGGTTTTCTCTGTGAGGGTTT,sensor-assay potency score (higher = more potent),ANG,0.619
TACAAGAGCCTCATTCTGCTTT,sensor-assay potency score (higher = more potent),ANKRD22,-0.0713
